# From PubChem BioAssay AID1745847 (National Center for Advancing Translational Sciences (NCATS), 2022)
# Out of some 2,100 compounds screened, about 670 (32%) were called active. Not shown: some 50% with an inconclusive outcome. Calls follow the shape of the dose curve; as a rule, active = well fitted inhibition curve with a large enough effect; inconclusive = small, poorly fitted or top-dose-only effect; inactive = no such curve, though single readings can be large or run the other way. Some of the results follow.
# Experiment: CMV-Luciferase Counterscreen for Inhibitors of ATXN expression; also: nearly all actives have a fitted effect of over 55% in size
# Conditions: HEK-293 CMV-luciferase reporter, luminescence, 24 h; series mostly up to 57.5 µM
# % is scaled to controls: 0 for no effect and ±100 for the full control effect; potency is read from the fitted curve at half-maximal effect.
Structure (SMILES),"activity change, negative = inhibition",Potency
COc1cccc(/C=N/NC(=O)Cn2nc(C)c([N+](=O)[O-])c2C)c1O,–,8.91 µM (active)
CCN(CC)S(=O)(=O)c1cc(NC(=O)C2CCN(c3ncnc4sc(C)c(C)c34)CC2)ccc1Cl,–,inactive
c1cc2c(cc1-c1cnc3n1CCC3)OCCO2,–,inactive
COc1ccc(Nc2c3ccccc3nc3ccccc23)cc1,–,10 µM (active)
O=C(Nc1cccc(S(=O)(=O)C(F)F)c1)c1ccc(Cl)c(S(=O)(=O)N2CCOCC2)c1,–,15.8 µM (active)
OCCNc1c2ccccc2nc2ccccc12,–,20 µM (active)
COc1ccc(S(=O)(=O)N(C)C)cc1NC(=O)C1CCN(c2ncnc3sc(C)c(C)c23)CC1,–,10 µM (active)
NC(Cc1ccc(Cl)cc1)c1csc(Nc2cc(NCCCO)ncn2)n1 (configuration not stated),–,inactive
O=C(NCC1CC1)c1ccc2c(c1)S(=O)(=O)c1cc(Cl)ccc1C2=O,-10.6% [at 11.4 µM] (inactive),–
Cc1ccc(NC(=O)COc2ccc(/C=C3/SC(=Nc4ccccc4)N(Cc4cccnc4)C3=O)cc2)cc1,–,inactive
O=C(O)CSc1cc(NS(=O)(=O)c2ccc(Cl)cc2)c2ccccc2c1O,–,28.2 µM (active)
Nc1ccn([C@@H]2O[C@H](CO)[C@@H](O)C2O)c(=O)n1 (some centres not stated),–,2.51 µM (active)
Cc1ccccc1C(=O)N1CCN(c2ccc(NC(=O)c3ccc4c(c3)OCCO4)cc2)CC1,–,2.24 µM (active)
O=C(/C=C\c1ccccc1)NCC(=O)N/N=C/c1ccc(O)cc1O,–,25.1 µM (active)
COCc1ccc(CN2CCC(C(=O)Nc3cccc(-c4cccc(Cl)c4)c3)CC2)o1,–,14.1 µM (active)
Oc1ccc(N2CCN(c3ccnc4cc(Cl)ccc34)CC2)cc1,–,11.2 µM (active)
CCOC(=O)Cn1cc(C(=O)c2ccco2)c2ccccc21,-4.82% [at 11.4 µM] (inactive),–
O=C(NNC(=O)C12CC3CC(CC(C3)C1)C2)c1ccccn1,–,8.91 µM (active)
Cc1ccc(/C=C2/SC(=S)N(CCCC(=O)Nc3ccc(O)cc3)C2=O)cc1,–,2 µM (active)

Structure (SMILES),"activity change, negative = inhibition",Potency
CC(Oc1ccc(F)cc1)C(=O)Nc1nc(-c2ccccn2)cs1 (configuration not stated),–,2.51 µM (active)
O=C(NCc1ccco1)c1nc2c(nnn2Cc2ccccc2Cl)c(=O)[nH]1,–,1.58 µM (active)
CCCC(=O)NC(c1ccc(Cl)cc1Cl)c1ccc2cccnc2c1O (configuration not stated),–,2.51 µM (active)
O=c1[nH]c(CN2CCN(c3ncccn3)CC2)nc2c(Br)cc(Br)cc12,-16.4% [at 11.4 µM] (inactive),–
Nc1c2ccccc2nc2ccccc12,–,4.47 µM (active)
FC(F)(F)c1cc(-c2ccccn2)nc2cc(-c3ccccc3)nn12,–,inactive
O=C(CCN1C(=O)C2CC=CCC2C1=O)Nc1nc(-c2ccc(F)c(F)c2)cs1 (configuration not stated),–,inactive
O=C(CSc1nnc(-c2ccc(Br)cc2)o1)Nc1cccc(C(=O)O)c1,–,4.47 µM (active)
C=C(C)Cn1c(SCC(=O)N/N=C/c2c(O)ccc3ccccc23)nc2ccccc2c1=O,–,22.4 µM (active)
Cn1c(SCC(=O)Nc2cc(Cl)cc(Cl)c2)nnc1-c1ccc2nonc2c1,-10.7% [at 11.4 µM] (inactive),–
NC(Cc1ccc(C(F)(F)F)cc1)c1csc(Nc2ccc(C(=O)NCc3ccco3)cn2)n1 (configuration not stated),-23.4% [at 11.4 µM] (inactive),–
Cc1ccc(NC(=O)CCC(=O)c2cc(C)sc2C)nc1,–,inactive
O=C1/C(=C/c2ccc([N+](=O)[O-])cc2)C=C(c2ccccc2)N1c1ccc(O)cc1,–,3.98 µM (active)
CC1CC(C)CN(CCCNC(=O)c2cc3c(s2)-c2ccccc2OC3)C1 (configuration not stated),-23% [at 11.4 µM] (inactive),–
CCCCC(=O)NC(c1ccccc1Cl)c1ccc2cccnc2c1O (configuration not stated),–,2.51 µM (active)
c1ccc2c(c1)C(=NC1CCCCC1)NC2=NC1CCCCC1,–,inactive
Cc1nnc(N/N=C/c2ccccn2)[nH]c1=O,–,1.78 µM (active)
COc1ccc(/C=C/C(=O)Nc2ccc(C)c(S(=O)(=O)N3CCOCC3)c2)cc1,–,10 µM (active)
Cc1ccc(-c2cc(C(=O)N/N=C/c3ccccc3O)n[nH]2)o1,–,15.8 µM (active)

Structure (SMILES),"activity change, negative = inhibition",Potency
CCOC(=O)/C=C/C(=O)Nc1ccc(Oc2ccccc2)cc1,-6.32% [at 11.4 µM] (inactive),–
COCCNc1nc(-c2cc(C)n(CCc3ccc(OC)cc3)c2C)cs1,–,inactive
O=C(N/N=C\c1c(O)ccc2ccccc12)c1ccc(Cn2cccn2)o1,–,0.891 µM (active)
c1cnc2c(c1)ccc1cccnc12,–,3.55 µM (active)
CCn1cc(C(=O)NCc2ccccc2)c(=O)c2cc(F)c(N3CCN(C(=O)c4ccco4)CC3)cc21,–,25.1 µM (active)
COC(=O)C1=C(C)N(Cc2ccccc2)C(=NCCc2cccnc2)N[C@H]1c1ccc(Br)cc1,–,28.2 µM (active)
COc1cc2c3nnc(-c4ccc(F)cc4)c-3cn(Cc3ccccc3F)c2cc1OC,65% [at 11.4 µM] (inactive),–
CC(C)(C)c1cc(C(=O)NNc2cc(C(F)(F)F)ccc2Cl)n(Cc2ccccc2)n1,–,inactive
Cc1cc(C)c2nc(NNC(=O)c3ccc(S(=O)(=O)N4CCc5ccccc5C4)cc3)sc2c1,–,3.16 µM (active)
NC(c1csc(Nc2nccc(C(F)(F)F)n2)n1)C1CCCCC1 (configuration not stated),13.2% [at 11.4 µM] (inactive),–
NC(c1ccccc1)c1csc(NC(=O)Nc2ccccc2Oc2ccccc2)n1 (configuration not stated),-22.9% [at 11.4 µM] (inactive),–
N#Cc1ccccc1NC(=O)C1SC(=Nc2ccccc2)C(C(=O)Nc2ccc(Cl)cc2)=C1N (configuration not stated),-20.6% [at 11.4 µM] (inactive),–
Cc1[nH]n2c(=O)cc(C(C)(C)C)nc2c1-c1ccccc1,–,3.55 µM (active)
C[C@@H]1C[C@@H]2O[C@H]2/C=C\C=C\C(=O)Cc2c(Cl)c(O)cc(O)c2C(=O)O1,25.3% [at 11.4 µM] (inactive),–
O=C(/C=C/c1ccccc1[N+](=O)[O-])c1ccccc1Br,44.2% [at 11.4 µM] (inactive),–
CN1CCN(c2ccc(S(=O)(=O)N3CCCCC3)cc2NC(=O)/C=C/c2ccc(Cl)c([N+](=O)[O-])c2)CC1,-27% [at 11.4 µM] (inactive),–
Cc1nc(-c2c(C(F)(F)F)noc2-c2ccc(O)cc2O)cs1,–,11.2 µM (active)
COc1ccccc1-c1cc2nc(-c3ccccc3)cc(N3CCN(C(=O)c4ccco4)CC3)n2n1,–,7.94 µM (active)
Cc1ccc(C(C)C)c(OCc2ccc(C(=O)N/N=C/c3cccc(O)c3O)cc2)c1,–,2.82 µM (active)
